Assay results: the supplement of paper PMC12632987

B1: uchl1_199_7511 (protein)
chain: MTKEEDIARNMAGRLLRYELDPEKVRERARRLATLLVERLSHLSVEEITETFLILVELVAKENNPEVLRAVTEAIVEVVRERLGDEEAARRIRERAEELA
B2: uchl1_199_7515 (protein)
chain: MTRAESIAAQLGGRLLSGIYSPEVLAARAAALWADVLRRLSDLPDEELLEAFRILLEALAAAVDEASARAAAEAIVAVLAEERGIGERARAIADEVLAAR
B3: uchl1_199_7506 (protein)
chain: SSKTEDIARNMAGRLLRYIRTPEVLAARARRLTRLLIERQTDLSVEEITETLLKLVELVHKERTPEETRAVTDAIVEAVLELLGDEEAARRIREHAEELL
B4: uchl1_155_7498 (protein)
chain: GTTVTVTATGTAADGTVVTSTTTFTGLTSSVADMQALQAAILAQLLAVAAQVDGDIDLAVTVSNATANQAVGIGTAVRRAASQAGKQTGLTINVTLTGAP
B5: uchl1_199_7509 (protein)
chain: SSKTRSIAINMAGRLLRYIMDPETARERALRLARELITRRPGLSVEEITETFELLVRLVAAERDPETVRAVTDAIVEAILELLGDEEAAARVRATAEALV
B6: uchl1_143_7491 (protein)
chain: GLDNLEVETVEIEVSEEDTPEELAARLREVIEEALAKGKALRIILTVPPDPNVRLMVNTVARRVLREFAQEHRDELKYVEIYARDEETGKEQLLAEFVNP
B7: uchl1_199_7516 (protein)
chain: MTRAESIARMLGGRLLRGIRDPEKLAARAAELTRRMLERLANLPDETILETVRLLLEAIARERSLEDARAAGEAIVEVLAEERGIGEAARAVVDEVLAAA
B8: uchl1_199_7513 (protein)
chain: MTRAESIARQVGGRLLSGIGSPEVLAARAARLLRLVLERLPDLPDEELLEAVRLLLRAIAAERSPEAFDAVAAALTAVLQEERGIGERMAAIAAEVRAEA
B9: uchl1_199_7518 (protein)
chain: MSREEDIARYMAGPFLFSNGSPEVVRARAYRLTVRLIRTRKDLSREELTAILVRFVEILAANRDPETVRAATEGIVEAVLEELGDEESAARIRAAAEALL
B10: uchl1_143_7492 (protein)
chain: GAAAVPVLRVEITVTRDTTPEELRARLEAAVREAAARKAALEVTITVPPDPNLKLMVNTVARRVARRAAREYADTLPRLTINARDAETGKTQVVAEAVNP
B11: uchl1_143_7488 (protein)
chain: EVKVIELSPEEVAEILSLSDEEALARLKEIIEAAVELGVDTEIRIPAPEDANDRLRLHTLVKRAAREVAKKYADKIDSVEIYQELDPNARPRIVVRITVK
B12: uchl1_199_7505 (protein)
chain: SSRTEDIARNMAGRLLRYIRSPEVLAERARRLTRELIERQTHLSVEEITETLKLLVTYIHAERSPEETRAATDAIVEAVRELLGDEAAAAAIRAHTEALL
B13: uchl1_155_7496 (protein)
chain: MLRVRVTITGTNADGTTLTRELELEIENPTLEKIQEAAREIAEAVREFALAVDGPVEVRVEVSADRRLHAASFSQALRRALREVAKETGKEITLDVRGVP
B14: uchl1_143_7487 (protein)
chain: AVEVIELSPEEVAAWLALPDEEALAALEAVLEAAVDRGVDTLVRIPAPEDANDRLRLNTLVRRAARRVAAAHADRIDSVTISQEKDPNGPPRLVVSIRVK
B15: uchl1_199_7517 (protein)
chain: MSREDDIARYMAGPFLLSNGSPEVVRARARERTRRLIRTRKDLSPEELTEIMVRFVEILAAHRDPETVRAATEGIVEAILEELGDEEAARRVRARAEELL
B16: uchl1_179_7504 (protein)
chain: ARRLVRIRATIVFPRSTTREEALAVARRIHAALKELGVTGLINLRVSRYNPENNPEHPDRMVIRLGLVVPEELADAVEAAIRALAAEAGAEIEIEREAIA
B17: uchl1_199_7507 (protein)
chain: SSLTEDIARNMAGRLLRYIRTPEVLAARAAELTARLIREQTHLSVEELTEIFLLLVDYVHAERTPEETRAATDAIVAEVERLLGDAAAAARIRAHAAALL
B18: uchl1_143_7494 (protein)
chain: GPVVEPVVVIELRIERTDTPEEIRAKIRAAVEEAVATGKPTVIEITVPADANMRLTVSTSARRVAREAAKEHPDKIKDLRIYARDEETGKRQLIAEVIKE
B19: uchl1_179_7503 (protein)
chain: AMKKVRIRATITFPKSTTMEQALAVAKEIAAALKELGVTGVSRIVVSRYNPENDPAHPDHMVITIGLVVPEEKAEAVIEAIKEIAAKAGAEVEIETEEVA
B20: uchl1_155_7497 (protein)
chain: MTTVTVVVTGTSPDGTTVTKTKTFEGLTSSVADLEALREAMKAMIVETAKEVKGDVDVTVNVTNATANQAVGIGTAARRAANEAGKETGLTVSLTLVGVP
B21: uchl1_143_7489 (protein)
chain: EVRVLDVSEAEVAEILALSPEEAVAAIYARLSAAIALGVDTEVRFPAPERANDRLRLGTAVRRAARRAARDHADEIADVVIYNERDPDERPRLVVRITRK
B22: uchl1_199_7512 (protein)
chain: MSRAESIARQVGGRLLSGIGSPEVLAAKAAALLRRVLARLPDLPDETLLEMVRILLEAIARERSPEAFAAVAAALIAVLDAERGIGAEVAAIAEEVRAAA
B23: uchl1_143_7493 (protein)
chain: GAPAEEVVVLELTIEETDTPEEIRAKITAAIEEAVATGKPSVVVITVPPDPNVRVTVGNAAKRAVREAAKAHGDQIKDLRVVARDAETGKEQLLAEVVNP
B24: uchl1_155_7500 (protein)
chain: GTTVTVTVTGTASDGTTHTLTKTFEGLTSSVADMEALREAILAMLLELAAKVDGDIKLTVNVRNATANQAVGIGTAVRRAASEAGKKTGKTIDVDITGLP
B25: uchl1_155_7499 (protein)
chain: GTTVTVTATGTAADGTTHTLTKTFEGITSSVEDMLALRDEILAMLLELAAKVDGDIDLKVDVSNATANQAVGIGTAVRRAASEAGKETGLTINVDITGLP
B26: uchl1_199_7514 (protein)
chain: MSRAESIARQVGGRLLSGVGSPEVLAARAARLLREVLARLPDLPDEELLAMVRILLEAIAKNRSPETFDAVAAALIAVLQEERGIGAAAAAIAAEVRAKA
B27: uchl1_155_7501 (protein)
chain: MATVTVTATGTAPDGTTHTLTKTFEGITSSVEDLLALREAVLALLVELAKKVKGDVDVVVEVSNADANTRVGIGTAVRRAASEAGKQTGLTVSVTIREVA
B28: uchl1_155_7502 (protein)
chain: MRTVRITIDVTLPDATETVEVTLERTVSDKPEDREALAEEVAATVDAILAQGKNVRLTVTVTVPDKMVVAASLYQAIRRRVRAVARRHGAEVVITAEVVP
B29: uchl1_155_7495 (protein)
chain: MLEVEVEVVARRPDGTVARERFRFRTEEITPENRRALAERVAERVREFVERHGGDVDVTVRIRSPSQIARASLYRAIRIRLREVAKELGVEVTVRAEPVP
B30: uchl1_143_7490 (protein)
chain: SSSDLPVEEVTITVTLDDTPEQIRARLRAAIEAAVAAGRALRINITVPADPNMRLMVNTVARRVAREVARAHADRVRHVEIYATDAATGKTDLLAEVVNP
B31: uchl1_199_7508 (protein)
chain: SSKTEDIARNMAGRLLRYIRSPEVLAARARRLTERLIREQTHLSVEEITETFLLLVDYVHANRSPEQTRAVTDAIVEAVERELGDEEAAKRIREHTESLL
B32: uchl1_199_7510 (protein)
chain: SSRTESIARNMAGRLLRYIMDPETARERARRLARRLITRRPGLSVEELTETFQLLVEYVAAERDPAVTRAVTDALVEAVREELGDEAAAAAVRARAEELL

Biological target: UCHL1, P09936
Sequence (P09936 whole entry, looked up, the tested form may be a part): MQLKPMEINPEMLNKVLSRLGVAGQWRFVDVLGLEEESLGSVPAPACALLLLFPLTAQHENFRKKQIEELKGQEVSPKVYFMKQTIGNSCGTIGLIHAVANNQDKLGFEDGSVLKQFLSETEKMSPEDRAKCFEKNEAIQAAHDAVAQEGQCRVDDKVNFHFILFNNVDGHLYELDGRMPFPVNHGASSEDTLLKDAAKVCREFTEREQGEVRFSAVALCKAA
Experiment: median log2 fold change of GCK-ALFA target abundance (FLAG IP / Myc IP barcode read proportion) (log2 ratio); each designed protein is fused to an ALFA-tag nanobody in HEK293 cells to bring the named protein to FLAG-tagged glucokinase (GCK); Myc marks an untargeted standard; higher = target protein stabilised (more abundant)
Settings: target protein: 3xFLAG-MCP-GCK-ALFA reporter; HEK293 landing pad (RPLP)
Procedure, shortened: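 HEK293 landing-pad cells received a recombined binder library fused to the ALFA nanobody and were induced with 2 μg mL^−1 doxycycline, then transfected with a plasmid encoding a FLAG-tagged target and a Myc-tagged standard. Lysates were collected after 48 h for anti-FLAG and anti-Myc immunoprecipitation, and the circular RNA barcodes were reverse transcribed, amplified and sequenced. Target abundance for each binder is the median log2 ratio of FLAG to Myc barcode read proportions. Barcodes had to reach a proportion of at least 10^−7 in both replicates, each binder needed at least 3 barcodes per replicate, a pseudocount of 10^−6 was applied, and the two replicates were pooled.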

Binder	median log2 fold change
B1	-0.27
B2	0.16
B3	0.171
B4	0.16
B5	-0.0199
B6	0.302
B7	-0.835
B8	-0.209
B9	-0.219
B10	0.184
B11	0.21
B12	0.192
B13	0.0376
B14	0.226
B15	0.00596
B16	0.192

Binder	median log2 fold change
B17	0.269
B18	0.397
B19	-0.0524
B20	0.314
B21	0.144
B22	-0.679
B23	0.229
B24	0.302
B25	0.302
B26	-0.0877
B27	0.237
B28	-0.0533
B29	-0.0429
B30	0.232
B31	0.0747
B32	-0.193
